Results filed as inconclusive are left out. Unless noted, calls come from the whole dose curve; as a rule, active = well fitted curve in either direction with a large enough effect (not every such curve was filed as active); inconclusive = small, poorly fitted or top-dose-only effect, or another doubt; inactive = flat fitted curve, though single readings scatter.
Assays:
[1] = AP1 Signaling Pathway (AID 357); settings: ME-180 AP-1-bla reporter, EGF-induced, beta-lactamase ratio, 5 h; at 17.2 µM (top of the series) unless noted;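 note: ME-180 reporter cells stimulated with EGF at its EC50 level; % is set by controls: 0 for no effect and ±100 for the full control effect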
Procedure, shortened: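 Read-out was the 460nm/530nm emission ratio (excitation 405nm) after CCF4 loading for 2.5 hours at room temperature. Cells carried an AP-1-driven beta-lactamase reporter, were stimulated with EC50 EGF plus compound for 5 hours, and AC50 values came from titrations.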

[2] = NFAT Signaling Pathway (AID 444); settings: Jurkat NFAT-bla M1, carbachol, beta-lactamase ratio, 5 h; at 17.2 µM (top of the series) unless noted;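 note: carbachol stimulus at about its EC50 of 1 µM final; % is set by controls: 0 for no effect and ±100 for the full control effect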
Procedure, shortened: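 Read-out: CCF4 FRET ratio (460 nm/530 nm) after 1 h RT dye loading, used for %activity and AC50 from titration series. Cells: Jurkat NFAT-β-lactamase/M1 line, treated with compound plus 1 uM carbachol for 5 h, 37 °C.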

[3] = Stat Signaling Pathway (AID 446); settings: ME-180 (cervical carcinoma) SIE beta-lactamase reporter, IL-6 stimulated, 5 h; at 17.2 µM (top of the series) unless noted;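 note: ME-180 cervical cancer cells given 40 pM IL-6 alongside compound; SIE-controlled beta-lactamase reporter measured as 460/530 nm FRET emission ratio; % is set by controls: 0 for no effect and ±100 for the full control effect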
Procedure, shortened: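 FRET read-out (405 nm excitation, 460/530 nm emission) of a beta-lactamase reporter under a STAT-inducible element in ME-180 cervical carcinoma cells. Cells with compound receive 40 pM IL-6 for 5 h. Values are normalised to AC90 stimulation and AC90 JAK-inhibitor controls.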

[4] = target: Glucocorticoid receptor (Homo sapiens) (UniProt P04150); experiment: GR-GFP Redistribution (AID 450;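 active = compounds whose dose series gives a full or clear partial fitted curve of increased nuclear translocation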; note: potency is the fitted concentration of half-maximal effect)
Glucocorticoid receptor (Homo sapiens), sequence (P04150 whole entry, looked up): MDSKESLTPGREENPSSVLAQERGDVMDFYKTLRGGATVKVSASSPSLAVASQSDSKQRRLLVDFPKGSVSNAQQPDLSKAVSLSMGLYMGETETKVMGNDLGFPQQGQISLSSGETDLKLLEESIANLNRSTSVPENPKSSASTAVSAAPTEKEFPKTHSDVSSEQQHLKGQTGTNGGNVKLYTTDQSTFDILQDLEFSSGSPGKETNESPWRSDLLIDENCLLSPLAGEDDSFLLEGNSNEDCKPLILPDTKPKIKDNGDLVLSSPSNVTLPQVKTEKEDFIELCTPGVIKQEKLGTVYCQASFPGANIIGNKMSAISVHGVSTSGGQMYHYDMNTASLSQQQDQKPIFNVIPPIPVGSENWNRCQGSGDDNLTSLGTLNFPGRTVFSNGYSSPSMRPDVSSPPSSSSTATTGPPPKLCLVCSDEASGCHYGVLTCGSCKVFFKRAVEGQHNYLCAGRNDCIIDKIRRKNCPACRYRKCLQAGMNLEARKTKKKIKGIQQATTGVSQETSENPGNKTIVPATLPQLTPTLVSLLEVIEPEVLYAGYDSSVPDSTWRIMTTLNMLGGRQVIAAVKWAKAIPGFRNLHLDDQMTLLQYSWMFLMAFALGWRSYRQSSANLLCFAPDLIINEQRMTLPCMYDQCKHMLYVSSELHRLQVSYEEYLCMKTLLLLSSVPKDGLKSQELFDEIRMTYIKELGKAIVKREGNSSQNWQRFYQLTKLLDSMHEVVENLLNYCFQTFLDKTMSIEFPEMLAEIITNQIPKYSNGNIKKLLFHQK

COc1cc(Cn2ccnc2)c(OC)cc1Cn1ccnc1
inactive: activity change, negative = inhibition [1] 5.72% | activity change, negative = inhibition [2] -19.5% | activity, negative = inhibition [3] 4.23% | Potency [4] > 20.6 µM

CC12CN3CC(=O)N4CC5(C)CN(CC(C)(C4)C5=O)C(=O)CN(C1)CC(C)(C3)C2=O
inactive: activity change, negative = inhibition [1] -1.13% | activity change, negative = inhibition [2] 2.81% | activity, negative = inhibition [3] 0.401% | Potency [4] > 20.6 µM

COc1ccc2[nH]c(C)c(C(=O)CN3CCc4cc(OC)c(OC)cc4C3)c2c1
inactive: activity change, negative = inhibition [1] -11.9% | activity change, negative = inhibition [2] 1.37% | activity, negative = inhibition [3] 4.19% | Potency [4] > 20.6 µM

Cc1cc(NCC2CCCO2)n2c(nc3ccccc32)c1C#N (stereo not given)
inactive: activity change, negative = inhibition [1] -1.4% | activity change, negative = inhibition [2] -16.9% | activity, negative = inhibition [3] -2.4% | Potency [4] > 20.6 µM

CCOC(=O)c1c(N)sc(=S)c2c1CCC2
inactive: activity change, negative = inhibition [1] -21.1% | activity change, negative = inhibition [2] -6.19% | activity, negative = inhibition [3] -7.28% | Potency [4] > 20.6 µM

CCCOc1ccc(/C(O)=C2/C(=O)C(=O)N(CCN(C)C)C2c2ccc(OC)c(OC)c2)cc1 (stereo not given)
inactive: activity change, negative = inhibition [1] -7.95% | activity change, negative = inhibition [2] 5.84% | activity, negative = inhibition [3] -1.07% | Potency [4] > 20.6 µM

CCOc1ccc(-c2nc(C#N)c(N3CCN(CC)CC3)o2)cc1
inactive: activity change, negative = inhibition [1] -12.4% | activity change, negative = inhibition [2] 21% | activity, negative = inhibition [3] 19.7% | Potency [4] > 20.6 µM

COc1cccc(C2=CC(c3ccccc3)n3nnnc3N2)c1 (stereo not given)
inactive: activity change, negative = inhibition [1] -3.96% | activity change, negative = inhibition [2] -25.6% | activity, negative = inhibition [3] -10.3% | Potency [4] > 20.6 µM

CCOC(=O)CSc1nc(NC#N)nc(N(CC)CC)n1
inactive: activity change, negative = inhibition [1] 8.62% | activity change, negative = inhibition [2] -5.47% | activity, negative = inhibition [3] -5.41% | Potency [4] > 20.6 µM

O=C(NCCO)c1cccc2c1C(=O)c1ccccc1-2
inactive: activity change, negative = inhibition [1] 9.17% | activity change, negative = inhibition [2] 2.44% | activity, negative = inhibition [3] 10.7% | Potency [4] > 20.6 µM

COCc1cc(=O)[nH]c(Nc2nc3ccccc3o2)n1
inactive: activity change, negative = inhibition [1] 20.9% | activity change, negative = inhibition [2] -12.8% | activity, negative = inhibition [3] 1.07% | Potency [4] > 20.6 µM

Nc1[nH]nc2nc(NCc3ccccc3)c3c(c12)CCN(Cc1ccccc1)C3
inactive: activity change, negative = inhibition [1] -11.4% | activity change, negative = inhibition [2] 0.244% | activity, negative = inhibition [3] 6.86% | Potency [4] > 20.6 µM

CCCCCCC(=O)N1CCN(c2cc3c(cc2F)c(=O)c(C(=O)O)cn3CC)CC1
inactive: activity change, negative = inhibition [1] -1.28% | activity change, negative = inhibition [2] 7.84% | activity, negative = inhibition [3] 0.48% | Potency [4] > 20.6 µM

C(=N\n1cnnc1)/c1cccnc1
inactive: activity change, negative = inhibition [1] -4.05% | activity change, negative = inhibition [2] -13.4% | activity, negative = inhibition [3] 12.5% | Potency [4] > 20.6 µM

Cc1ccc(-n2ncc3c(N4CCCC4)ncnc32)c(C)c1
inactive: activity change, negative = inhibition [1] -15% | activity change, negative = inhibition [2] 22.5% | activity, negative = inhibition [3] -1.13% | Potency [4] > 20.6 µM

CCc1ccccc1NC(=O)CSC1=C(C#N)C(c2ccc(O)c(OC)c2)C2=C(CCCC2=O)N1 (stereo not given)
inactive: activity change, negative = inhibition [1] -4.47% | activity change, negative = inhibition [2] 2.67% | activity, negative = inhibition [3] -5.76% | Potency [4] > 20.6 µM

CC12CCC(=O)N1c1c(sc3nc(N4CCOCC4)c4c(c13)CCCC4)C(=O)N2 (stereo not given)
inactive: activity change, negative = inhibition [1] -25.1% | activity change, negative = inhibition [2] 8.35% | activity, negative = inhibition [3] -5.31% | Potency [4] > 20.6 µM

CC12CCC(C(=O)NCCCN3CCOCC3)(OC1=O)C2(C)C (stereo not given)
inactive: activity change, negative = inhibition [1] 12% | activity change, negative = inhibition [2] 10.5% | activity, negative = inhibition [3] 3.88% | Potency [4] > 20.6 µM

COc1ccccc1-n1c(N)c(C(=O)NCC2CCCO2)c2nc3ccccc3nc21 (stereo not given)
inactive: activity change, negative = inhibition [1] 19.4% | activity change, negative = inhibition [2] 21.4% | activity, negative = inhibition [3] -0.0521% | Potency [4] > 20.6 µM

COc1ccc(C(=O)c2oc3nc(C)cc(C)c3c2N)cc1
inactive: activity change, negative = inhibition [1] -14.2% | activity change, negative = inhibition [2] 13% | activity, negative = inhibition [3] -8.18% | Potency [4] > 20.6 µM

Cc1ccc(C)c(OCc2nnc(NC(=O)c3ccco3)s2)c1
inactive: activity change, negative = inhibition [1] -0.273% | activity change, negative = inhibition [2] 9.32% | activity, negative = inhibition [3] -9.58% | Potency [4] > 20.6 µM

COc1ccc(OCC(=O)N2CCN(C(=O)c3cccc4ccccc34)CC2)cc1
inactive: activity change, negative = inhibition [1] -4.98% | activity change, negative = inhibition [2] 5.36% | activity, negative = inhibition [3] -1.16% | Potency [4] > 20.6 µM

CNC(=O)C1CC(=O)N(Cc2ccccc2)C(=Nc2ccc(OC)cc2)S1 (stereo not given)
inactive: activity change, negative = inhibition [1] -3.9% | activity change, negative = inhibition [2] 4.86% | activity, negative = inhibition [3] -6.63% | Potency [4] > 20.6 µM

CCCCOC(=O)CSC1=C(C#N)C(c2ccc3c(c2)OCO3)CC(=O)N1 (stereo not given)
inactive: activity change, negative = inhibition [1] -13% | activity change, negative = inhibition [2] 19.6% | activity, negative = inhibition [3] -9.97% | Potency [4] > 20.6 µM

CCOC(=O)CNC(=O)Nc1ccccc1C(=O)OC
inactive: activity change, negative = inhibition [1] -9.77% | activity change, negative = inhibition [2] 12.3% | activity, negative = inhibition [3] 11.5% | Potency [4] > 20.6 µM

From PubChem BioAssay (NCATS)
